Shown are actives, neighbours in structure and some others; about 8.1% of the full set was active somewhere.
Shh pathway inh: Sonic Hedgehog pathway inhibition | Shh-LIGHT2 Gli-luciferase reporter, 30 h | inhibition, % (concentration not given with the values) | actives 2.1% (n = 22,000);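 active means mean inhibition across valid replicates above about 65%, limit read from the data; inconclusive means mean under the limit, yet half or more replicates past it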;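 further: pathway switched on by Shh-conditioned medium diluted 1 in 25 in low serum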
NOMO-1 viab: STK33 inhibitor candidate reducing NOMO-1 cell viability | actives 7.5% (n = 37,000) | NOMO-1 AML viability, CellTiter-Glo luminescence, 72 h | inhibition, % (concentration not given with the values); in the data active means inhibition above about 80%; inconclusive means no clear call, values can overlap the other calls
MITF inhib: inhibitors of MITF; inhibition, % (no concentration beside the values); AID 2240; TRPM1 promoter luciferase, luminescence, 24 h; actives 0.28% (n = 37,000); in the data active means inhibition above about 85%; inconclusive means no clear call, values can overlap the other calls; inactive means below about 68%;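 further: human melanocyte line stably carrying TRPM1 promoter luciferase reporter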
Numbers stand for hits.

What do the screens show for `C[C@@H]1CN([C@H](C)CO)C(=O)c2cccc(NC(=O)c3ccc(-c4nccs4)cc3)c2O[C@@H]1CN(C)Cc1ccc(C(=O)Nc2ccccc2N)cc1`?
NOMO-1 viab: 142; MITF inhib: inactive

What do the screens show for `COc1ccc(-c2nnc3c4ccccc4c(C)nn23)cc1S(=O)(=O)N1CCN(C)CC1`?
NOMO-1 viab: inactive; MITF inhib: inactive

Results for C[C@@H]1CN([C@H](C)CO)C(=O)c2cc(NC(=O)Nc3ccccc3)ccc2O[C@@H]1CN(C)Cc1ccc(C(F)(F)F)cc1 ?
NOMO-1 viab: inactive; MITF inhib: inactive

How did Cc1ccccc1NC(=O)CN(c1ccc(Br)cc1)S(C)(=O)=O do in these assays?
NOMO-1 viab: inactive; MITF inhib: inactive

Results for CC(CC(=O)O)CC(=O)Nc1ccc(C(=O)O)cc1 (stereo not given) ?
NOMO-1 viab: inactive; MITF inhib: inactive

What do the screens show for `Cc1ccc(-c2nc(SCC(=O)c3ccccc3)n[nH]2)cc1`?
NOMO-1 viab: inactive; MITF inhib: inactive

How did C[C@@H]1CN([C@H](C)CO)C(=O)Cc2cc(NC(=O)CCCCCC(=O)Nc3ccccc3N)ccc2O[C@@H]1CN(C)Cc1ccncc1 do in these assays?
NOMO-1 viab: inactive; MITF inhib: inactive

How did C[C@H](CO)N1C[C@H](C)[C@H](CN(C)S(=O)(=O)c2ccc(Cl)cc2)Oc2c(NC(=O)Nc3ccccc3)cccc2C1=O do in these assays?
Shh pathway inh: 117; NOMO-1 viab: inactive; MITF inhib: inactive

Results for C[C@H](CS)C(=O)N1CCC[C@H]1C(=O)O ?
Shh pathway inh: inactive; NOMO-1 viab: inactive; MITF inhib: inactive

Results for O=C(CCc1ccc(O)cc1)CC(CCc1ccc(O)cc1)O[C@@H]1OC[C@@H](O)[C@H](O)[C@H]1O (stereo not given in full) ?
Shh pathway inh: inactive; NOMO-1 viab: 113; MITF inhib: inactive

What do the screens show for `Cc1cc2nn(-c3ccc(Cl)cc3)nc2cc1NC(=O)COc1ccccc1C`?
NOMO-1 viab: inactive; MITF inhib: inactive

How did COc1ccc(OC(C)C(=O)Nc2cc(OC)cc(OC)c2)cc1 (stereo not given) do in these assays?
NOMO-1 viab: inactive; MITF inhib: inactive

Results for COC(=O)c1ccc(-n2nnnc2SCC(=O)Nc2ccccc2)cc1 ?
NOMO-1 viab: inactive; MITF inhib: inactive

Results for C[C@@H]1CN([C@H](C)CO)C(=O)Cc2cc(NC(=O)Nc3ccc4c(c3)OCO4)ccc2O[C@H]1CN(C)S(=O)(=O)c1cccs1 ?
Shh pathway inh: inactive; NOMO-1 viab: inactive; MITF inhib: inactive

Results for Oc1cc(C2CCCCC2)cc(C2CCCCC2)c1 ?
NOMO-1 viab: 137.2; MITF inhib: inactive

What do the screens show for `Cc1ccc2ccc(C(Nc3ccccn3)c3ccc(Cl)cc3)c(O)c2n1` (stereo not given)?
NOMO-1 viab: 132; MITF inhib: inactive

How did C[C@H]1CN([C@@H](C)CO)C(=O)Cc2cc(NC(=O)CCCCCC(=O)Nc3ccccc3N)ccc2O[C@@H]1CN(C)Cc1ccc(-c2ccccc2)cc1 do in these assays?
NOMO-1 viab: 140.4; MITF inhib: inactive

What do the screens show for `Cc1ccc(C)c(C(Nc2ccccn2)c2cc(Cl)c3cccnc3c2O)c1` (stereo not given)?
NOMO-1 viab: 113.3; MITF inhib: inactive

How did S=C1C=C(N2CCCCC2)CC(c2ccc(Cl)cc2)S1 (stereo not given) do in these assays?
NOMO-1 viab: inactive; MITF inhib: inactive

What do the screens show for `C[C@@H]1CN([C@H](C)CO)C(=O)c2cccc(NC(=O)Nc3ccc(F)cc3)c2O[C@H]1CN(C)CC1CC1`?
Shh pathway inh: inactive; NOMO-1 viab: inactive; MITF inhib: inactive

Results for Fc1cc(F)c(NC(=S)N2CCOCC2)c(F)c1 ?
Shh pathway inh: inactive; NOMO-1 viab: inactive; MITF inhib: inactive

What do the screens show for `COc1cc(CCC(O)CC(=O)CCc2ccc(O)cc2)ccc1O` (stereo not given)?
Shh pathway inh: inactive

What do the screens show for `COc1ccc(NC(=O)COc2ccc(CO)cc2OC)cc1`?
NOMO-1 viab: inactive; MITF inhib: inactive

How did COC(=O)COc1cccc(NC(=O)c2ccccc2-c2ccccc2C(=O)O)c1 do in these assays?
NOMO-1 viab: inactive; MITF inhib: inactive

What do the screens show for `C[C@@H]1CCCCO[C@@H](CN(C)Cc2ccc(C(=O)O)cc2)[C@@H](C)CN([C@H](C)CO)C(=O)c2cc(NC(=O)Nc3ccc(C(F)(F)F)cc3)ccc2O1`?
NOMO-1 viab: inactive; MITF inhib: inactive

How did C[C@@H]1CN([C@H](C)CO)C(=O)c2cc(NC(=O)Nc3ccc(C(F)(F)F)cc3)ccc2O[C@H]1CN(C)S(=O)(=O)c1ccc(Cl)cc1 do in these assays?
NOMO-1 viab: inactive; MITF inhib: inactive

What do the screens show for `C[C@H](CO)N1C[C@H](C)[C@@H](CN(C)C(=O)Nc2cccc3ccccc23)Oc2c(NC(=O)c3nc4ccccc4s3)cccc2C1=O`?
Shh pathway inh: inactive; NOMO-1 viab: 99; MITF inhib: inactive

How did O=C(c1cccs1)n1nc(-c2ccc(Cl)cc2)nc1NCc1ccco1 do in these assays?
NOMO-1 viab: inactive; MITF inhib: inactive

Assay outcomes deposited in PubChem BioAssay by Broad Institute.
